The values that follow come from PubChem BioAssay (NCATS).

SMILES strings stand for the structures. “And” between values parts separate entries of the source, which are not always exact repeats. Equal values may be shown once. Inconclusive results are not listed. Unmarked numbers belong to inactive results. The source made the active and inactive calls. Calls come from the whole dose curve; as a rule, active = well fitted curve in the direction sought with a large enough effect; inconclusive = small, poorly fitted or top-dose-only effect, or another doubt; inactive = no such curve, though single readings can be large; an effect the other way counts as inactive or inconclusive.

The nature of experiment [1]: Viability qHTS for spleen associated tyrosine kinase inhibitor (SYKi) naive MV4-11 cells (AID 1963823). Note: nearly all actives have a fitted effect of over 40% in size. Put shortly: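 Viability of MV4-11 AML cells lacking prior SYK inhibitor exposure is scored by CellTiter-Glo luminescence following 72 hr compound incubation at 37 C, 5% CO2, seeded at 500 cells per well.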
A short description of experiment [2]: Viability qHTS for spleen associated tyrosine kinase inhibitor (SYKi) drug resistant MV4-11 cells (AID 1963824). Note: nearly all actives have a fitted effect of over 35% in size. An outline of the steps:
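CellTiter-Glo luminescence, read 10 min after reagent addition, reports viability after a 72 hr compound exposure. Cells are an MV4-11 line made resistant to SYK inhibition, seeded at 500 per well onto compound-containing plates.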
(In general: Quantitative high-throughput screening tests each substance at several concentrations.)

Experiment [3] is described as follows: Cellular viability qHTS for adrenocortical cancer (ACC) cell line SW-13 (AID 1963989).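 For activity (max response): cells grown in serum-free medium with ITS supplement; % is set by controls: 0 for no effect and ±100 for the full control effect.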 Note: nearly all actives have a fitted effect of over 65% in size. The conditions noted are these: SW-13 ACC cells viability, CellTiter-Glo, 48 h; activity (max response): active compounds read low. Put shortly: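 Here, serum-free SW-13 cultures were dosed up to 46 uM. Following 48 h, ATP-dependent luminescence (CellTiter-Glo) reported viable cells, and logistic modeling produced IC50 values.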

The nature of experiment [4]: Cellular viability qHTS for adrenocortical cancer (ACC) cell line NCI-H295R (AID 1963990). Note: nearly all actives have a fitted effect of over 60% in size. Put shortly:
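Viability of NCI-H295R after 48 h of treatment (final up to 46 uM) measured through cellular ATP luminescence.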
Potency is the fitted concentration of half-maximal effect.

`CC(C)OP(=O)(CP(=O)(OC(C)C)OC(C)C)OC(C)C`: the Potency entry in experiment [1], in experiment [2] and in experiment [4] was “inactive” in each case. Besides, the activity (max response) in experiment [3] was 9.07%.
On to `CN1CCC[C@@H]1c1cccnc1`, for which the Potency entry in experiment [1], in experiment [2] and in experiment [4] was “inactive” in each case. The activity (max response) in experiment [3] is -8.92%.
On to `NS(=O)(=O)c1cc(-c2nn[nH]n2)c(NCc2cccs2)cc1Cl`, for which the Potency entry in experiment [1], in experiment [2] and in experiment [4] was “inactive” throughout. For the same compound, the activity (max response) in experiment [3] was 11.4%.
Regarding `CC(C)NCCCC1(C(N)=O)c2ccccc2-c2ccccc21`, the Potency entry in experiment [1], in experiment [2] and in experiment [4] was “inactive” each time. Also, in experiment [3], the activity (max response) is 9.8%.
Consider `CC(=NNC(=O)c1cccc(S(=O)(=O)N2CCOCC2)c1)c1cc(Cl)ccc1O`, for which the Potency in experiment [1] is 742 nM (active); in experiment [2], 742 nM (active); in experiment [3], 3.55 µM (active); in experiment [4] it was 4.47 µM (active).
Take `O=C(/C=C/c1cccc(S(=O)(=O)Nc2ccccc2)c1)NO`: the Potency in experiment [1] was 563 nM (active) and 417 nM (active); in experiment [2], 282 nM (active) and 332 nM (active); in experiment [3], 3.55 µM (active); in experiment [4] it was 2.51 µM (active).
Regarding `CCCNC(C)(C)COC(=O)c1ccccc1`, the Potency result in experiment [1], in experiment [2] and in experiment [4] was “inactive” in each case. Besides, the activity (max response) in experiment [3] was -2.6%.
On to `CN1C(C)(C)CCCC1(C)C`, for which the Potency entry in experiment [1], in experiment [2] and in experiment [4] was “inactive” each time. Besides, in experiment [3], the activity (max response) is -4.6%.
Take `COc1cccc2c1C(=O)c1c(O)c3c(c(O)c1C2=O)C[C@@](O)(C(=O)CO)C[C@@H]3O[C@H]1C[C@H](N)[C@H](O)[C@H](C)O1`: the Potency in experiment [1] was 133 nM (active); in experiment [2] it was 299 nM (active); in experiment [3], 2.31 µM (active) and 891 nM (active); in experiment [4], 23.1 µM (active) and 7.08 µM (active).
Turning to `C[C@]12CCC(=O)C=C1CC[C@@H]1[C@@H]2CC[C@@]2(C)[C@H]1CC[C@]2(O)C(=O)CO`, the Potency result in experiment [1], in experiment [2] and in experiment [4] was “inactive” each time. Further, in experiment [3], the activity (max response) was -2.88%.
As to `COc1c(Nc2ncc(Cl)c(N[C@H]3[C@H](C(N)=O)[C@@H]4C=C[C@@H]3C4)n2)ccc2c1CCC(N1CCOCC1)CC2` (stereo partly drawn), the Potency is 130 nM (active) in experiment [1], 366 nM (active) in experiment [2], 15.8 µM (active) in experiment [3] and 7.94 µM (active) in experiment [4].
In the case of `CC(=O)N[C@@H](CCC(=O)O)C(=O)O`, the Potency entry in experiment [1], in experiment [2] and in experiment [4] was “inactive” in each case. In experiment [3], the activity (max response) was 10.8%.
In the case of `C[N+](C)(C)CC[N+]1(C)Cc2c(Cl)c(Cl)c(Cl)c(Cl)c2C1`, the Potency result in experiment [1], in experiment [2] and in experiment [4] was “inactive” each time. Further, in experiment [3], the activity (max response) was 6.09%.
In the case of `COC1CCC(N2C(=O)CNc3ncc(-c4ccc(C(C)(C)O)nc4)nc32)CC1` (stereo not drawn), the Potency in experiment [1] is 5250 nM (active); in experiment [2], 4170 nM (active); in experiment [3], 15.8 µM (active); in experiment [4], 15.8 µM (active).
Take `CC(C)[C@H]1C(=O)N[C@@H](CCCN=C(N)N)C(=O)NCC(=O)N[C@@H](CC(=O)O)C(=O)N[C@H](Cc2ccccc2)C(=O)N1C`: the Potency result in experiment [1], in experiment [2] and in experiment [4] was “inactive” throughout.
Take `C[C@@H]1C[C@H](N)C[C@H](c2ccncc2NC(=O)c2ccc(F)c(-c3c(F)cccc3F)n2)C1`: the Potency was 1180 nM (active) in experiment [1], 2630 nM (active) in experiment [2] and 28.2 µM (active) in experiment [4].
For `CCCCCCCCCCCC[N+](C)(C)Cc1ccccc1` the same measures were 6680 nM (active), 9440 nM (active) and 29.1 µM (active).
In the same order, the values of `CC(=O)O[C@@]12CO[C@@H]1C[C@H](O)[C@@]1(C)C(=O)[C@H](O)C3=C(C)[C@@H](OC(=O)[C@H](O)[C@@H](NC(=O)OC(C)(C)C)c4ccccc4)C[C@@](O)([C@@H](OC(=O)c4ccccc4)[C@H]21)C3(C)C` are 2.7 nM (active), 2.4 nM (active) and 0.0411 µM (active).
In the case of `N#C/C(=C(/N)Sc1ccc(N)cc1)c1ccccc1C(F)(F)F`, the Potency in experiment [1] is 10500 nM (active); in experiment [2] it was 7420 nM (active). In experiment [4], the Potency result was “inactive”.
Turning to `C=C1C[C@@]2(O)O[C@@]3(C[C@H]2C(C)C)[C@@H](C)CC[C@@H]13`, the Potency entry in experiment [1], in experiment [2] and in experiment [4] was “inactive” throughout.
Regarding `COC(=O)C1=C(C)NC(C)=C(C(=O)O[C@@H]2CCCN(Cc3ccccc3)C2)[C@@H]1c1cccc([N+](=O)[O-])c1`, the Potency is 21.1 µM (active) and 13 µM (active) in experiment [1]; 15 µM (active) and 13 µM (active) in experiment [2]; 23.1 µM (active) in experiment [4].
`CC/C=C(\C(=O)N[C@@H]1C(=O)N2C(C(=O)OCOC(=O)C(C)(C)C)=C(COC(N)=O)CS[C@H]12)c1csc(N)n1`: the Potency result in experiment [1], in experiment [2] and in experiment [4] was “inactive” throughout.
With `COc1c(C)c2c(c(O)c1C/C=C(\C)CCC(=O)OCCN1CCOCC1)C(=O)OC2`, the Potency in experiment [1] was 1.5 µM (active) and 332 nM (active); in experiment [2] it was 1.19 µM (active) and 833 nM (active); in experiment [4], 1.26 µM (active).
With `COc1ccc2cc1Oc1ccc(cc1)C[C@H]1c3c(cc4c(c3Oc3cc5c(cc3OC)CCN(C)[C@@H]5C2)OCO4)CCN1C`, the Potency in experiment [1] was 11900 nM (active); in experiment [2] it was 9440 nM (active); in experiment [4], 18.4 µM (active).
With `COc1cc(S(N)(=O)=O)cc(C(=O)O)c1OC`, the Potency entry in experiment [1], in experiment [2] and in experiment [4] was “inactive” throughout.
For `CC[C@]12CCCN3CCc4c(n(c5ccccc45)[C@@](O)(C(=O)OC)C1)[C@@H]32`, the Potency entry in experiment [1], in experiment [2] and in experiment [4] was “inactive” each time.
In the case of `CNC(=O)c1cccc(-c2ccc3c(N4CCOC[C@@H]4C)nc(N4CCOC[C@@H]4C)nc3n2)c1`, the Potency in experiment [1] is 164 nM (active) and 411 nM (active) and 132 nM (active); in experiment [2], 291 nM (active) and 580 nM (active) and 417 nM (active); in experiment [4], 0.794 µM (active).
For `Cc1nnn(C)c1-c1cnc2c3ccc(C(C)(C)O)cc3n([C@H](c3ccccc3)C3CCOCC3)c2c1`, the Potency in experiment [1] was 4.2 nM (active); in experiment [2] it was 3 nM (active); in experiment [4], 0.178 µM (active).
